Results filed as inconclusive are left out. Values without a mark were called inactive. Calls of active or inactive are those of the source. The call rests on the fitted dose curve; in most records, active means well fitted inhibition curve with a large enough effect; inconclusive means small, poorly fitted or top-dose-only effect; inactive means flat fitted curve, though single readings scatter.
On the % scale 0 is the no-effect control and ±100 the full control effect.

Calcium and integrin-binding protein 1 (Homo sapiens), sequence (Q99828 whole entry, looked up): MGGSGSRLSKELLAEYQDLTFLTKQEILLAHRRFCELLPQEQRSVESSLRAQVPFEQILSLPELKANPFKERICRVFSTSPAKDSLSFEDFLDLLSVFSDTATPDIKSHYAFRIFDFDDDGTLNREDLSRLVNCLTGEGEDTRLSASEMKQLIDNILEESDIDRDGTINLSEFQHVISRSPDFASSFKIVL

This test addresses Calcium and integrin-binding protein 1 (Homo sapiens) (UniProt Q99828). As to the kind of experiment: Primary qHTS for Identification of Calcium Integrin Binding Protein 1 (CIB1) Competitor (AID 1508620).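 Further: GST tagged CIB1 binding a fluorescein labelled alphaIIb integrin peptide tracer; top concentration of the series differs between compounds.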 The note with it: CIB1-GST / FITC-alphaIIb peptide fluorescence polarization; series mostly up to 57.7 µM; activity change, negative = inhibition: at the top concentration. The gist of the method:
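CIB1-GST (1 uM final) and compound incubated 15 min at room temperature before adding FITC-alphaIIb peptide tracer (100 nM final). Competition for binding read by fluorescence polarization (ex 480, em 540) after another 15 min at room temperature.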
Regarding `C[C@H]1CC[C@@]2(OC1)O[C@H]1CC3C4CC=C5C[C@H](O)C[C@@H](O[C@@H]6O[C@@H](C)[C@H](O)[C@@H](O)[C@H]6O[C@@H]6O[C@@H](C)[C@H](O)[C@@H](O)[C@H]6O)[C@]5(C)C4CC[C@]3(C)[C@H]1[C@@H]2C` (some centres not stated), the “activity change, negative = inhibition” value was 0.158% [at 30.2 µM].

For `C=CC1(C)C=C2C(=O)CC3C(C)(C)CCCC3(C(=O)O)C2(O)CC1` (configuration not stated), the “activity change, negative = inhibition” value was -1.98%.

On to `COc1cc(/C=C/C(=O)OC2CC3CCC2(C)C3(C)C)ccc1O` (configuration not stated), for which the “activity change, negative = inhibition” value was 3.12%.

Consider `C=C1CCC2C(C)(C(=O)O)CC(O)CC2(C)C1CC/C(C)=C/C(=O)O` (configuration not stated), for which the “activity change, negative = inhibition” value is 1.49%.

Regarding `CC(=O)c1c(C)cc(O)cc1O[C@@H]1O[C@H](CO)[C@@H](O)[C@H](O)[C@H]1O`, the “activity change, negative = inhibition” value was -0.555%.

Consider `c1ccc(Nc2nc3c(s2)CCCc2[nH]ncc2-3)nc1`, for which the “activity change, negative = inhibition” value is -7.68% [at 114 µM].

Regarding `C[C@H]1CN(C[C@H](Cc2ccccc2)C(=O)NCC(=O)O)CC[C@@]1(C)c1cccc(O)c1`, the “activity change, negative = inhibition” value is 2.5% [at 114 µM].

With `O=C(c1ccc(NS(=O)(=O)c2cccc3cccnc23)cc1)N1CCN(CC2CC2)CC1`, the “activity change, negative = inhibition” value is -3.78% [at 114 µM].

On to `CC(=O)NCCCCn1c2c(c3ccccc31)C(=O)NCC2`, for which the “activity change, negative = inhibition” value is -1.07% [at 114 µM].

Consider `CCc1nc(C(N)=O)c(Nc2ccc(N3CCC(N4CCN(C)CC4)CC3)c(OC)c2)nc1NC1CCOCC1`, for which the Potency result was “inactive”.

On to `COc1cc(C/C(=C/NC(C)=O)N(CC(=O)Cc2ccccc2)C(C)=O)cc2c1OCO2`, for which the “activity change, negative = inhibition” value is 5.25%.

For `C[C@@H]1O[C@@H](OC[C@H]2O[C@@H](OCC3CCC4CC3C4(C)C)[C@H](O)[C@@H](O)[C@@H]2O)[C@H](O)[C@H](O)[C@H]1O` (some centres not stated), the “activity change, negative = inhibition” value is -5.09%.

The values above are taken from PubChem BioAssay (NCATS).
